From PubChem BioAssay AID588474 (The Scripps Research Institute Molecular Screening Center, 2011) come the findings set out here.

The structures appear in SMILES notation. Values without a mark were called inactive. Activity calls are given as the source filed them.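 The calls were made as follows: active = inhibition of at least 75% in the gel-based probe competition assay; inactive = inhibition below 75%.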

In the assay the target is Platelet-activating factor acetylhydrolase (Mus musculus) (UniProt Q60963). As to the kind of experiment: recombinant plasma PAF acetylhydrolase inhibition – biochemical, gel-based competitive ABPP, fluorescence, orthogonal assay, late-stage follow-up (AID 588474). To be noted: recombinant mouse pPAFAH, FP-Rh fluorescence, at 5 µM, hits give high values.
Sequence of Platelet-activating factor acetylhydrolase (Mus musculus) (Q60963 whole entry, looked up): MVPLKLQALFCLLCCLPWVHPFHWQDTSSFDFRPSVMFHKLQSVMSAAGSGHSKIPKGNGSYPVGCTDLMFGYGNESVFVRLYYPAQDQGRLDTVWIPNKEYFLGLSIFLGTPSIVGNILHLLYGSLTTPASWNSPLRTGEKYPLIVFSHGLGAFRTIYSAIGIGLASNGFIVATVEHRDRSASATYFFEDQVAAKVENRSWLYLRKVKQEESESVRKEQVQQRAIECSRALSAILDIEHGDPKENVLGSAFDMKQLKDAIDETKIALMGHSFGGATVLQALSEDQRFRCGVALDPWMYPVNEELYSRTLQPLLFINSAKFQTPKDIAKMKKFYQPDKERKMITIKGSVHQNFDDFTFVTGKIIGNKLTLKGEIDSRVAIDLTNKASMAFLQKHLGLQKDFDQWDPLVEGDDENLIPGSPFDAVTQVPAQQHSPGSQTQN
With `O=C(Oc1ccc([N+](=O)[O-])cc1)N1CCC(N2CCCCC2)CC1`, the inhibition was 84% (active).

As to `N#Cc1ccccc1Cn1cc(C(=O)c2cccs2)c2ccccc21`, the inhibition was 44%. With `O=C(c1cccs1)c1cn(Cc2ccccc2Cl)c2ccccc12`, the inhibition was 43%.

Take `Cc1cc(C(=O)CS(=O)(=O)c2ccccc2)cc(C)c1OC(=O)N(C)C`: the inhibition is 36%.

Consider `O=C(c1ccco1)c1cn(Cc2ccccc2Cl)c2ccccc12`, for which the inhibition was 9%. Turning to `CN(C)C(=O)Oc1noc2cc(Cl)ccc12`, the inhibition was 99% (active). In the case of `NCCc1ccc(S(=O)(=O)F)cc1`, the inhibition is 16%. Take `N#Cc1ccccc1Cn1cc(C(=O)c2ccccc2F)c2ccccc21`: the inhibition is 8%.

As for `CN1C[C@H](CNC(=O)OCc2ccccc2)C[C@@H]2c3cccc4c3c(cn4C)C[C@H]21`, the inhibition is 15%.

A word on the inhibition: it is the percentage by which the read-out fell short of the control.
